Bioassay records: PubChem BioAssay, several laboratories
The list is not random: actives were taken first. Their share in the collection is about 4.3%.
NR3A LBD binder = binders of NR3A ligand-binding domain, primary screen, biophysical, differential scanning fluorimetry, uHTS | Glutamate receptor ionotropic, NMDA 3A (GRIN3A) ligand-binding domain | NR3A LBD differential scanning fluorimetry, Tm shift; 0% = protein alone, 100% = glycine-bound protein | Tm shift relative to glycine control, % at 25 µM | 2.5% of 340,000 active | AID 1259313, 2017;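 active means melting temperature shift of at least 10% of the positive control shift, at one fixed dose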
NALP1 inh = NALP1 inflammasome inhibitors in reconstituted yeast, colorimetric, S. cerevisiae, triplicate retest. S. cerevisiae NALP1/ASC/caspase-1 growth, X-gal OD620, 72 h. inhibition, % at 10 µM. 0.61% of 280,000 active; in the data active means inhibition mostly above about 24%, no sharp cut-off; inactive means mostly below about 32%
Yeast superoxide = reduction of superoxide in aged yeast, primary screen, HTS; superoxide response (% of plate mean), % at 10 µM; S. cerevisiae aged cells, superoxide DHE fluorescence; hits give low values; 0.18% of 330,000 active;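 active means superoxide response under a set limit, about three screen SD below normal, cut at about 65% in these data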;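 further: yeast aged for seven days with compound at 30 °C before DHE staining; 100% = average MFI of all compound-treated wells on the plate with controls excluded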
dFosB activator = activators of delta FosB homodimer, primary screen, biochemical, fluorescence polarization, TAMRA-CDK5 oligo, single point | Protein FosB (Mus musculus), P13346 | purified delta FosB; percent of positive-control signal above neutral wells | activation, % at 25 µM | 0.99% of 340,000 active | AID 493131, 2011;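 active means mean activation above about 17%, with every replicate also reaching it, limit read from the data, passing the limit was not always enough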
Target sequence (P13346 whole entry, looked up): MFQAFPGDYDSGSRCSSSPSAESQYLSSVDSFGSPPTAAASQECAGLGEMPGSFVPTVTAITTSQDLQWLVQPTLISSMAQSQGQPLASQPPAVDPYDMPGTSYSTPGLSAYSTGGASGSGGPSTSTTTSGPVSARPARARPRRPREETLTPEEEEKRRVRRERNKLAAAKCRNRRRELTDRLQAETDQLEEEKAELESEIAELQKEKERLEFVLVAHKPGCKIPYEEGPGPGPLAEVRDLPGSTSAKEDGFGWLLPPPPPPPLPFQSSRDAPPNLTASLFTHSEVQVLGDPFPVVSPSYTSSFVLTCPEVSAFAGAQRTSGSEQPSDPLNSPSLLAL
UBC13 inh = UBC13 polyubiquitin chain formation inhibitors, primary screen, biochemical, TR-FRET, uHTS | 0.47% of 330,000 active | Ubiquitin-conjugating enzyme E2 N (Homo sapiens), P61088 | AID 485273, 2010 | inhibition, % at 20 µM; in the data active means inhibition above about 45%, passing the limit was not always enough
Target sequence (P61088 whole entry, looked up): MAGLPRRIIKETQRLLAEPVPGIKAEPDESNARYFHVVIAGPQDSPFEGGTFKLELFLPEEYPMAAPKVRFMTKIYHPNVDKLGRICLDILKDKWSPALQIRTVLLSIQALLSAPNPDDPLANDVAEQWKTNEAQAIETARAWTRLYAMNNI
Starred values were filed as active, the others as inactive; ? = inconclusive; nt = no result given; ! = not confirmed by another sample.

SMILES	NR3A LBD binder	NALP1 inh	Yeast superoxide	dFosB activator	UBC13 inh
CCOCCCNC(=O)C(c1ccc(C)cc1)N(Cc1cccs1)C(=O)CNC(C)=O (stereo unspecified)	-2	28	100	-7	-5
COc1cc(/C=C/C(=O)CC(=O)/C=C/c2ccc(O)c(OC)c2)ccc1O	24*	-4	83	-13	-81
COc1ccc(NC(=O)c2cccc(N3C(=O)C4C5C=CC(C6CC56)C4C3=O)c2)cc1 (stereo unspecified)	23*	10	99	-9	-4
Oc1nc(Nc2ccc(F)cc2)sc1/C=C1\C=Nc2ccccc21	34*	-2	109	15	-3
O=C(Cc1ccccc1)NC(CSSCC(NC(=O)Cc1ccccc1)C(=O)O)C(=O)O (stereo unspecified)	36*	nt	nt	7	nt
CCOC(=O)c1c(CN2CCN(CCO)CC2)n(C)c2cc(Br)c(OC)cc12	-1	4	100	15	17
COc1ccc(C(=O)NCc2nnc(SCC(=O)NC3CCCC3)o2)cc1	0	0	100	-1	2
CN(C)c1ccnc(Oc2ccccc2)c1C#N	-1	1	nt	-3	nt
Cc1cc(=O)oc2cc(OCC(=O)OCC(=O)NCCc3ccccc3)ccc12	0	7	104	-7	-14
Cc1onc(-c2c(Cl)cccc2Cl)c1C(=O)NC(=S)Nc1sc2c(c1C(N)=O)CCC(C)C2 (stereo unspecified)	30*	29	80	?	4
CCN(CC)CCn1c2ccccc2c2nc3ccccc3nc21	0	23	101	-33	-46
CC(=O)Nc1ccc(NC2CCCCC2NS(=O)(=O)c2ccccc2)cc1 (stereo unspecified)	2	0	94	2	8
O=C(Oc1cccc2cccnc12)c1ccc(N2C(=O)C3C4CCC(C4)C3C2=O)cc1 (stereo unspecified)	1	59*	110	-1	0
O=S(=O)(c1ccc(-c2csc(Nc3ccc(Br)cc3)n2)cc1)N1CCCC1	25*	8	111	1	-8
O=c1[nH]c(S)c(/C=C2\C=Nc3ccccc32)s1	34*	-6	73	nt	-98
CCOC(=O)c1c(C)n(-c2ccc(C)cc2)c2c(C(C(C)=O)C(=O)O)c(Br)c(O)c(O)c12 (stereo unspecified)	20*	23	85	-9	-19
Cc1cccc(C(=O)NNC(=O)C2CCN(C(=O)OC(C)(C)C)CC2)c1	0	2	88	-11	-5
COc1ccc(C(=O)N2CCCC(Nc3ccc(F)cc3)C2)c(OC)c1 (stereo unspecified)	13*	30*	90	-4	0
CCN(CC)S(=O)(=O)c1ccc(NC(=O)CNC2CCCCC2)cc1	-2	34	102	-13	5
O=[N+]([O-])c1ccc(-c2nc(NCc3cccnc3)c3ccccc3n2)cc1	37*	19	102	-1	5
CCOc1ccc(OCCCCNC(C)(C)C)cc1	-1	0	96	1	9
CCOc1ccc(C(=O)Nc2cc(NC(=O)c3ccc(OCC)c(Cl)c3)cc(C(=O)O)c2)cc1Cl	23*	5	nt	1	-8
O=C(c1cccnc1)N1CCCC(Nc2ccc(F)cc2)C1 (stereo unspecified)	-2	16	94	-12	-4
CCSc1nnc(-c2c[nH]c3ccccc23)o1	-31	37*	97	0	5
CCOC(=O)c1cc(CC)sc1NC(=O)c1cc(OCC)c(OCC)c(OCC)c1	11*	15	100	2	29
SMILES	NR3A LBD binder	NALP1 inh	Yeast superoxide	dFosB activator	UBC13 inh
CCOC(=O)c1[nH]c(C)c(CCC(=O)O)c1C	1	41*!	98	4	1
Cn1nc(C(=O)NNC(=O)c2ccccc2Br)c2ccccc2c1=O	0	nt	nt	-6	-6
CC(NC(=O)c1ccco1)C(=O)N1CCc2ccccc2C1 (stereo unspecified)	-1	43*	99	0	-10
O=C(Cc1ccc(-n2c(=O)c3sccc3n(CC(=O)Nc3ccccc3)c2=O)cc1)NCc1ccco1	4	21	112	73*	6
O=C(O)CCn1c(-c2ccccc2)cc2ccccc21	1	34*	105	3	4
CCN1CCN(c2ccc(S(=O)(=O)N3CCCCC3)cc2NC(=O)c2cccc(C(F)(F)F)c2)CC1	4	nt	101	21*	11
Cc1ccc(NC(=S)NCCSc2ccc(Cl)cc2)cc1	18*	6	98	2	1
CCC(C)NS(=O)(=O)c1ccc(NC(=O)C2CCCO2)cc1 (stereo unspecified)	-3	-6	99	1	-5
Cc1cccc(NC(=O)C2CCN(S(=O)(=O)c3cccc4nonc34)CC2)c1	-6	20	96	-2	-4
Cc1ccc(NC(=O)/C=C/c2ccc([N+](=O)[O-])s2)cc1	-6	30	104	-3	-1
CC1=NN(c2nc(-c3ccc(C)cc3)cs2)C(=O)C1N=Nc1ccc(C(N)=O)cc1 (stereo unspecified)	27*	7	109	-18	nt
CCN1CCN(c2ccc(S(=O)(=O)N3CCCCC3)cc2NC(=O)c2cccc(F)c2)CC1	nt	nt	83	-3	7
CC(=O)Nc1ccc(S(=O)(=O)Nc2nc3ccccc3nc2-n2ccc(=NC(=O)c3ccc(F)cc3)cc2)cc1	36*	-3	113	-5	11
CCc1ccc(OCC(=O)Nc2ccncc2)c(Br)c1	-1	10	86	-4	-6
COc1cc(/C=C2\CC/C(=C\c3cc(OC)c(OC)c(OC)c3)C2=O)cc(OC)c1OC	-3	32	96	-7	6
CC12CCC(C(=O)NCc3ccc(Cl)cc3)(OC1=O)C2(C)C (stereo unspecified)	11*	14	87	-4	-7
Cc1nc(CNC(=O)CC2C(=O)NCCN2Cc2ccoc2)nc2c1CCCC2 (stereo unspecified)	-2	nt	109	4	-8
O=c1cc(NS(=O)(=O)c2ccccc2)nc(SCc2c(Cl)cccc2Cl)[nH]1	-11	17	80	0	-8
Cc1ccc(C(=O)N2CCCC(C(=O)c3ccc(Oc4ccccc4)cc3)C2)cn1 (stereo unspecified)	-1	5	105	-11	7
CCCCSCCCNC(=O)Nc1cccc(OC)c1	-7	40*	89	-4	4
O=C(/C=C/c1ccccc1)NC(NC(=S)Nc1ccc(C(=O)O)cc1)C(Cl)(Cl)Cl (stereo unspecified)	13*	28	103	-5	-9
O=C(NCCC(=O)N1CCCCCCC1)c1ccc(Cl)cc1	2	nt	81	-2	3
CCC(C(=O)OCC(=O)Nc1ccc(SC(F)F)cc1)c1ccccc1 (stereo unspecified)	12*	37	nt	-5	nt
Cc1cc(=O)oc2cc(O)c(N=Nc3ccccc3)cc12	-4	9	124	-2	-31
Cc1ccc(NC(=O)/C(C#N)=C/c2cn(CC(=O)NCc3ccco3)c3ccccc23)cc1C	2	24	113	60*	-12
